The structures appear in SMILES notation. Inconclusive results are not listed. Where a call stands in place of a potency, no number is given. The source made the active and inactive calls. Calls follow the shape of the full dose curve.
Also: nearly all actives have a fitted effect of over 35% in size.

Gonadotropin-releasing hormone receptor (Homo sapiens), sequence (P30968 whole entry, looked up): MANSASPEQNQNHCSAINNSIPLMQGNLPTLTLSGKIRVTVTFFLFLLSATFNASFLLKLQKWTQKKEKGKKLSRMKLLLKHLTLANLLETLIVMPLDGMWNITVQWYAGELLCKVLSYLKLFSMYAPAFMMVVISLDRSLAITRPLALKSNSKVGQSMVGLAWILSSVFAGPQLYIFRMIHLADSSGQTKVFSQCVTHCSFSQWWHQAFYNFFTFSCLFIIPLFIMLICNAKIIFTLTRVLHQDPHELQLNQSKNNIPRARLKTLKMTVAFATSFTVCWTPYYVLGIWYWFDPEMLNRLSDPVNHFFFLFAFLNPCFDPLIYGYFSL

System in one test: not listed separately
Description: Nuclear factor erythroid 2-related factor 2/antioxidant responsive element (Nrf2/ARE) small molecule agonists: luciferase reporter gene qHTS assay in human keratinocytes (AID 1919969). Also: potency is read from the fitted curve at half-maximal effect. The note with it: KeratinoSens HaCaT ARE-luciferase, luminescence, 24 h; series mostly up to 92.4 µM.
For `O=[N+]([O-])c1cc([N+](=O)[O-])c2ccccc2c1`, the Potency is 17.2 µM (active).
On the same count and under the same terms, to `CCCCCCCCCCCCN(C)C` belongs “inactive”; to `C=CC[C@]1(O)CC[C@H]2[C@@H]3CCC4=CC(=O)CCC4=C3C=C[C@@]21C`, “inactive”.
The same measure, in the same setting: to `Cc1cccc2sc3nncn3c12` belongs “inactive”.
Still for that read-out and setting: to `CCCCC(CC)COC(=O)OOC(C)(C)C` (stereo unspecified) belongs “inactive”; to `CCOP(=O)(OCC)O/C(=C/Cl)c1ccc(Cl)cc1Cl`, “inactive”; to `CNNC`, “inactive”.
Take `C=C(Cl)CSC(=S)N(CC)CC`: the Potency is 66.8 µM (active).
Turning to `O=C(CBr)Nc1ccc(Cl)cc1C(=O)c1ccccc1F`, the Potency result was “inactive”.
On the same count and under the same terms, the same measure for `Nc1ccc(Cl)cc1C(=O)c1ccccc1F`: “inactive”; for `COc1ccc(C=O)cc1O`: “inactive”; for `C[C@]12C=CC(=O)C=C1CC[C@@H]1[C@@H]2CC[C@@]2(C)[C@H]1CC[C@]2(C)O`: “inactive”.
Consider `COc1cc(CC(C)N)c(OC)cc1Br` (stereo unspecified), for which the Potency result was “inactive”.
The same measure, in the same setting: the same measure for `N#CCCl`: “inactive”.
Still for that read-out and setting: the same measure for `CCCCCCCCCCCCCN1CC(C)OC(C)C1` (stereo unspecified): “inactive”; for `CCN(CC)c1c([N+](=O)[O-])cc(C(F)(F)F)c(N)c1[N+](=O)[O-]`: “inactive”; for `Cc1cccc(OP(=O)(Oc2cccc(C)c2)Oc2cccc(C)c2)c1`: “inactive”.
Same read-out and setting: to `O=C(Nc1ccc2[nH]ccc2c1)c1cc2cc(F)ccc2n1Cc1cccc(F)c1` belongs “inactive”.
`CSc1ccc(C(=O)C(C)(C)N2CCOCC2)cc1`: the Potency entry is “inactive”.
Same read-out and setting: the same measure for `NC1=NC(=O)C(c2ccccc2)O1` (stereo unspecified): “inactive”; for `COP(=S)(OC)Oc1c(Cl)cc(C)cc1Cl`: “inactive”.

The target in the next test is Gonadotropin-releasing hormone receptor (Homo sapiens) (UniProt P30968). In words: Human gonadotropin-releasing hormone receptor (GnRHR) small molecule agonists, calcium flux assay in GnRHR-HEK293 cells (AID 1920063). The note with it: calcium flux fluorescence, agonist mode; series mostly up to 57.6 µM. In a few lines:
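Calcium-dye fluorescence, Ex/Em=480/540, recorded every 1 sec over 3 min after compound addition to GnRHR-HEK293 cells. Cells had been seeded 18 hours earlier and dye-loaded for 1 hour at 37 C. Fifteen concentrations, triplicates.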
Take `CCN(CC)C(=O)N[C@@H]1C=C2c3cccc4[nH]cc(c34)C[C@@H]2N(C)C1`: the Potency entry was “inactive”.
As for `O=[N+]([O-])c1ccc2c3c(cccc13)CC2`, the Potency entry is “inactive”.
Turning to `CCCN(CCC)C(=O)Cc1c(-c2ccc(Cl)cc2)nc2ccc(Cl)cn12`, the Potency entry was “inactive”.
Still for that read-out and setting: the same measure for `CC(C)[C@H](C(=O)O[C@H](C#N)c1cccc(Oc2ccccc2)c1)c1ccc(Cl)cc1`: “inactive”; for `CCC(C(N)=O)N1CCCC1=O` (stereo unspecified): “inactive”; for `CCOC(=O)C(Cl)Cc1cc(-n2nc(C)n(C(F)F)c2=O)c(F)cc1Cl` (stereo unspecified): “inactive”.
Regarding `CCO/N=C(\CC)C1=C(O)CC(c2c(C)cc(C)cc2C)CC1=O` (stereo unspecified), the Potency result is “inactive”.
For the molecule `Oc1ccc2ccc3cccc4ccc1c2c34`, the Potency result is “inactive”.
With `O=C(O)CCCCCCNC1c2ccccc2CCc2ccccc21`, the Potency result was “inactive”.
On the same count and under the same terms, to `COP(=O)(OC)O/C(=C\Cl)c1cc(Cl)c(Cl)cc1Cl` belongs “inactive”.
On the same count and under the same terms, the same measure for `CS(=O)(=O)c1ccc(C(=O)C2C(=O)CCCC2=O)c(Cl)c1COCC(F)(F)F`: “inactive”; for `O=C(N/N=C/c1ccc([N+](=O)[O-])o1)c1cc([N+](=O)[O-])cc([N+](=O)[O-])c1O`: “inactive”; for `CCCCC(=O)Cl`: “inactive”.
Same read-out and setting: to `COC(=O)C(C)N(C(=O)c1ccco1)c1c(C)cccc1C` (stereo unspecified) belongs “inactive”; to `COc1cnc(OC)n2nc(NS(=O)(=O)c3c(OCC(F)F)cccc3C(F)(F)F)nc12`, “inactive”; to `COC1=CC(=O)O[C@@H](CCc2ccccc2)C1`, “inactive”.
Consider `O=C1C(Cl)C(CCl)CN1c1cccc(C(F)(F)F)c1` (stereo unspecified), for which the Potency result is “inactive”.
On the same count and under the same terms, to `ClC(Cl)C(Cl)Cl` belongs “inactive”; to `CCCCCCCC(=O)Cl`, “inactive”.
For `O=[N+]([O-])c1cc([N+](=O)[O-])c2ccccc2c1`, the Potency entry is “inactive”.
Take `CCCCCCCCCCCCN(C)C`: the Potency entry is “inactive”.
The same measure, in the same setting: to `C=CC[C@]1(O)CC[C@H]2[C@@H]3CCC4=CC(=O)CCC4=C3C=C[C@@]21C` belongs “inactive”; to `Cc1cccc2sc3nncn3c12`, “inactive”; to `CCCCC(CC)COC(=O)OOC(C)(C)C` (stereo unspecified), “inactive”.
Consider `CCOP(=O)(OCC)O/C(=C/Cl)c1ccc(Cl)cc1Cl`, for which the Potency result is “inactive”.
The same measure, in the same setting: the same measure for `CNNC`: “inactive”; for `C=C(Cl)CSC(=S)N(CC)CC`: “inactive”; for `O=C(CBr)Nc1ccc(Cl)cc1C(=O)c1ccccc1F`: “inactive”.
On to `Nc1ccc(Cl)cc1C(=O)c1ccccc1F`, for which the Potency entry is “inactive”.
Turning to `COc1ccc(C=O)cc1O`, the Potency entry was “inactive”.
Regarding `C[C@]12C=CC(=O)C=C1CC[C@@H]1[C@@H]2CC[C@@]2(C)[C@H]1CC[C@]2(C)O`, the Potency entry was “inactive”.
On the same count and under the same terms, to `COc1cc(CC(C)N)c(OC)cc1Br` (stereo unspecified) belongs “inactive”; to `N#CCCl`, “inactive”; to `CCCCCCCCCCCCCN1CC(C)OC(C)C1` (stereo unspecified), “inactive”.
In the case of `CCN(CC)c1c([N+](=O)[O-])cc(C(F)(F)F)c(N)c1[N+](=O)[O-]`, the Potency result is “inactive”.
Still for that read-out and setting: to `Cc1cccc(OP(=O)(Oc2cccc(C)c2)Oc2cccc(C)c2)c1` belongs “inactive”.
Still for that read-out and setting: the same measure for `O=C(Nc1ccc2[nH]ccc2c1)c1cc2cc(F)ccc2n1Cc1cccc(F)c1`: “inactive”.
Still for that read-out and setting: the same measure for `CSc1ccc(C(=O)C(C)(C)N2CCOCC2)cc1`: “inactive”; for `NC1=NC(=O)C(c2ccccc2)O1` (stereo unspecified): “inactive”; for `COP(=S)(OC)Oc1c(Cl)cc(C)cc1Cl`: “inactive”.

Source of the values: PubChem BioAssay (Tox21).
